From the supplement of paper PMC6411743
± gives the standard deviation of the averaged measurements. About 5,400 targets were measured; listed, in parts, are those with the largest changes and a random draw of the rest.

Compound: Nc1nc2c(ncn2[C@@H]2O[C@H](COP(=O)(O)OP(=O)(O)OP(=O)(O)O)[C@@H](O)[C@H]2O)c(=O)[nH]1 [guanosine triphosphate]
Assay: NP40-soluble protein abundance relative to vehicle (solubility fold change) (ratio); higher = more soluble protein in presence of GTP
In short: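 Values are fold changes against the detergent-processed vehicle, based on vsn-normalised intensities. Jurkat crude lysate was treated at eight concentrations from 0.1 to 10 mM (10 min at room temperature, then 3 min at 37 °C), solubilised with 0.8% NP40 and benzonase, ultracentrifuged and analysed by TMT-labelled LC-MS/MS over three independent experiments.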

## UniProt Q9H944|B7ZBQ3
Sequence of UniProt Q9H944 (Q9H944 whole entry, one chain of several): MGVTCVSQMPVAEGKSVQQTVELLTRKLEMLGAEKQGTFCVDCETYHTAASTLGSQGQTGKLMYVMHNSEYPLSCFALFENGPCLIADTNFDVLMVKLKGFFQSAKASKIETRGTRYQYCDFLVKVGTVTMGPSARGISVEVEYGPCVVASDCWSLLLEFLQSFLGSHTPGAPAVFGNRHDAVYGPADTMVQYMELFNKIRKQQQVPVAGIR
concentration: 0.1mM
  NP40-soluble protein abundance: 1 ± 0.046
concentration: 0.5mM
  NP40-soluble protein abundance: 1.01 ± 0.05
concentration: 1mM
  NP40-soluble protein abundance: 0.928 ± 0.034
concentration: 2mM
  NP40-soluble protein abundance: 0.984 ± 0.019
concentration: 4mM
  NP40-soluble protein abundance: 0.976 ± 0.025
concentration: 6mM
  NP40-soluble protein abundance: 0.986 ± 0.029
concentration: 8mM
  NP40-soluble protein abundance: 0.9381 ± 0.0083
concentration: 10mM
  NP40-soluble protein abundance: 0.934 ± 0.029

## UniProt Q9UKZ1
concentration: 0.1mM
  NP40-soluble protein abundance: 1.52 ± 0.81
concentration: 0.5mM
  NP40-soluble protein abundance: 1.19 ± 0.11
concentration: 1mM
  NP40-soluble protein abundance: 1.4 ± 0.41
concentration: 2mM
  NP40-soluble protein abundance: 2.81 ± 2.7
concentration: 4mM
  NP40-soluble protein abundance: 1.26 ± 0.14
concentration: 6mM
  NP40-soluble protein abundance: 1.24 ± 0.11
concentration: 8mM
  NP40-soluble protein abundance: 1.29 ± 0.15
concentration: 10mM
  NP40-soluble protein abundance: 1.36 ± 0.051

## UniProt Q9NVX0|Q9NVX0-2|Q9NVX0-3
Sequence of UniProt Q9NVX0 (Q9NVX0 whole entry): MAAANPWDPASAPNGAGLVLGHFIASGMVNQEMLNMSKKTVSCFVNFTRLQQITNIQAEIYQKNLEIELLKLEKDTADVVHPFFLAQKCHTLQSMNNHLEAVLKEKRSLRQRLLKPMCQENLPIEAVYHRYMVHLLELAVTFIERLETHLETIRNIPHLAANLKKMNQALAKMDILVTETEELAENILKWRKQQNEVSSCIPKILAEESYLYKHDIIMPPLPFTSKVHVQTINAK
concentration: 0.1mM
  NP40-soluble protein abundance: 0.873 ± 0.21
concentration: 0.5mM
  NP40-soluble protein abundance: 0.823 ± 0.036
concentration: 1mM
  NP40-soluble protein abundance: 1.02 ± 0.079
concentration: 2mM
  NP40-soluble protein abundance: 1.05 ± 0.083
concentration: 4mM
  NP40-soluble protein abundance: 1.01 ± 0.12
concentration: 6mM
  NP40-soluble protein abundance: 0.996 ± 0.14
concentration: 8mM
  NP40-soluble protein abundance: 0.963 ± 0.022
concentration: 10mM
  NP40-soluble protein abundance: 1.02 ± 0.17

## UniProt Q9Y2S2|Q9Y2S2-2
Sequence of UniProt Q9Y2S2 (Q9Y2S2 whole entry): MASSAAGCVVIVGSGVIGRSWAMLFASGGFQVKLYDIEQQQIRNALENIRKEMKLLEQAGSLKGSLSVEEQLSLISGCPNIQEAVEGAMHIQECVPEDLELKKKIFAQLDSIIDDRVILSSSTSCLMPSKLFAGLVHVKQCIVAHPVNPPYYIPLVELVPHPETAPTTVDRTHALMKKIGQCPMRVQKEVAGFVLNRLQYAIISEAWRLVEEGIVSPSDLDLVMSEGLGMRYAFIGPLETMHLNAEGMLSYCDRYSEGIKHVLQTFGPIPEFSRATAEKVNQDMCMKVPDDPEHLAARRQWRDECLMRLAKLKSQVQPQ
concentration: 0.1mM
  NP40-soluble protein abundance: 1.09 ± 0.12
concentration: 0.5mM
  NP40-soluble protein abundance: 0.991 ± 0.11
concentration: 1mM
  NP40-soluble protein abundance: 0.974 ± 0.12
concentration: 2mM
  NP40-soluble protein abundance: 0.971 ± 0.11
concentration: 4mM
  NP40-soluble protein abundance: 0.948 ± 0.12
concentration: 6mM
  NP40-soluble protein abundance: 0.922 ± 0.13
concentration: 8mM
  NP40-soluble protein abundance: 0.946 ± 0.15
concentration: 10mM
  NP40-soluble protein abundance: 0.912 ± 0.18

## MTMR6 (UniProt Q9Y217)
Sequence of UniProt Q9Y217 (Q9Y217 whole entry): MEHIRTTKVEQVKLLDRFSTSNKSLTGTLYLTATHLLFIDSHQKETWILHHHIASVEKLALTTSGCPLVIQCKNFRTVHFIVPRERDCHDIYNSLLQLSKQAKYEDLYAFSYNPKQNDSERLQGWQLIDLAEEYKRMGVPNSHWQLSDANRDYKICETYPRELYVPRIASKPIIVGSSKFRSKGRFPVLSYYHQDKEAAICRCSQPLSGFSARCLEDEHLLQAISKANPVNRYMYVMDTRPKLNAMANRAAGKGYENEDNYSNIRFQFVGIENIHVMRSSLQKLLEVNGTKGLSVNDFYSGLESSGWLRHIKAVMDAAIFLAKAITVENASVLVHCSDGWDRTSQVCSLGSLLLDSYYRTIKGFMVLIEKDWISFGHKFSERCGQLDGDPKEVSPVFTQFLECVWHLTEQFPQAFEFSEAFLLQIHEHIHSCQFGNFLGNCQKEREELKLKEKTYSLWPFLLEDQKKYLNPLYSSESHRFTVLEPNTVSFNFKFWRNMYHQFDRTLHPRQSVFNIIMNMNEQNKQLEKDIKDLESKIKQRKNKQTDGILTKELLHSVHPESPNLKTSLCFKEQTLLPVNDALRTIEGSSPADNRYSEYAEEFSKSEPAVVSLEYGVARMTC
concentration: 0.1mM
  NP40-soluble protein abundance: 1.068 ± 0.0063
concentration: 0.5mM
  NP40-soluble protein abundance: 1.02 ± 0.027
concentration: 1mM
  NP40-soluble protein abundance: 0.967 ± 0.016
concentration: 2mM
  NP40-soluble protein abundance: 0.969 ± 0.01
concentration: 4mM
  NP40-soluble protein abundance: 0.93 ± 0.031
concentration: 6mM
  NP40-soluble protein abundance: 0.907 ± 0.0098
concentration: 8mM
  NP40-soluble protein abundance: 0.947 ± 0.034
concentration: 10mM
  NP40-soluble protein abundance: 0.913 ± 0.042

## RNF114 (UniProt Q9Y508)
Sequence of UniProt Q9Y508 (Q9Y508 whole entry): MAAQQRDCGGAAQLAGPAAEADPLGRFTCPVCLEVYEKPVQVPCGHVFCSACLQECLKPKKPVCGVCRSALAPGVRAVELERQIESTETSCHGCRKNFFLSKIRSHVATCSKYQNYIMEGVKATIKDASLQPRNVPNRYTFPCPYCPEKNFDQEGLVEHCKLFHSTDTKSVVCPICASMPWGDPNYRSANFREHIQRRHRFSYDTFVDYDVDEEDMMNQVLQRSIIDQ
concentration: 0.1mM
  NP40-soluble protein abundance: 0.95 ± 0.011
concentration: 0.5mM
  NP40-soluble protein abundance: 0.967 ± 0.032
concentration: 1mM
  NP40-soluble protein abundance: 0.924 ± 0.041
concentration: 2mM
  NP40-soluble protein abundance: 0.91 ± 0.068
concentration: 4mM
  NP40-soluble protein abundance: 0.895 ± 0.057
concentration: 6mM
  NP40-soluble protein abundance: 0.897 ± 0.056
concentration: 8mM
  NP40-soluble protein abundance: 0.876 ± 0.072
concentration: 10mM
  NP40-soluble protein abundance: 0.888 ± 0.084

## DDX49 (UniProt Q9Y6V7)
Sequence of UniProt Q9Y6V7 (Q9Y6V7 whole entry): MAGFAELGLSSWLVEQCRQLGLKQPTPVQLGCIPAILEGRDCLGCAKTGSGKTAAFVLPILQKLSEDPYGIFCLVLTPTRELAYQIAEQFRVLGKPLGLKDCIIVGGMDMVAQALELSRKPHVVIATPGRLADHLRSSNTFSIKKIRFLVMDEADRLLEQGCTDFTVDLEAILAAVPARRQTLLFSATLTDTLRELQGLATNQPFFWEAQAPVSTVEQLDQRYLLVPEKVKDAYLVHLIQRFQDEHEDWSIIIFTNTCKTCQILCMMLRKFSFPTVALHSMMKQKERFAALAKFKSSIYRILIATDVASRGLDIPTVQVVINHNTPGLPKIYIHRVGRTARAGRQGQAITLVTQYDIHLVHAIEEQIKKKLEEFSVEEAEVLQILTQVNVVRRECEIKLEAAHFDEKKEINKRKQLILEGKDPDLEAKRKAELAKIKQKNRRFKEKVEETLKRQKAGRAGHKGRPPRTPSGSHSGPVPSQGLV
concentration: 0.1mM
  NP40-soluble protein abundance: 1.02 ± 0.056
concentration: 0.5mM
  NP40-soluble protein abundance: 1.01 ± 0.047
concentration: 1mM
  NP40-soluble protein abundance: 1.03 ± 0.026
concentration: 2mM
  NP40-soluble protein abundance: 1.05 ± 0.072
concentration: 4mM
  NP40-soluble protein abundance: 1.12 ± 0.037
concentration: 6mM
  NP40-soluble protein abundance: 1.19 ± 0.022
concentration: 8mM
  NP40-soluble protein abundance: 1.26 ± 0.076
concentration: 10mM
  NP40-soluble protein abundance: 1.21 ± 0.077

## LARS (UniProt Q9P2J5)
Sequence of UniProt Q9P2J5 (Q9P2J5 whole entry, looked up): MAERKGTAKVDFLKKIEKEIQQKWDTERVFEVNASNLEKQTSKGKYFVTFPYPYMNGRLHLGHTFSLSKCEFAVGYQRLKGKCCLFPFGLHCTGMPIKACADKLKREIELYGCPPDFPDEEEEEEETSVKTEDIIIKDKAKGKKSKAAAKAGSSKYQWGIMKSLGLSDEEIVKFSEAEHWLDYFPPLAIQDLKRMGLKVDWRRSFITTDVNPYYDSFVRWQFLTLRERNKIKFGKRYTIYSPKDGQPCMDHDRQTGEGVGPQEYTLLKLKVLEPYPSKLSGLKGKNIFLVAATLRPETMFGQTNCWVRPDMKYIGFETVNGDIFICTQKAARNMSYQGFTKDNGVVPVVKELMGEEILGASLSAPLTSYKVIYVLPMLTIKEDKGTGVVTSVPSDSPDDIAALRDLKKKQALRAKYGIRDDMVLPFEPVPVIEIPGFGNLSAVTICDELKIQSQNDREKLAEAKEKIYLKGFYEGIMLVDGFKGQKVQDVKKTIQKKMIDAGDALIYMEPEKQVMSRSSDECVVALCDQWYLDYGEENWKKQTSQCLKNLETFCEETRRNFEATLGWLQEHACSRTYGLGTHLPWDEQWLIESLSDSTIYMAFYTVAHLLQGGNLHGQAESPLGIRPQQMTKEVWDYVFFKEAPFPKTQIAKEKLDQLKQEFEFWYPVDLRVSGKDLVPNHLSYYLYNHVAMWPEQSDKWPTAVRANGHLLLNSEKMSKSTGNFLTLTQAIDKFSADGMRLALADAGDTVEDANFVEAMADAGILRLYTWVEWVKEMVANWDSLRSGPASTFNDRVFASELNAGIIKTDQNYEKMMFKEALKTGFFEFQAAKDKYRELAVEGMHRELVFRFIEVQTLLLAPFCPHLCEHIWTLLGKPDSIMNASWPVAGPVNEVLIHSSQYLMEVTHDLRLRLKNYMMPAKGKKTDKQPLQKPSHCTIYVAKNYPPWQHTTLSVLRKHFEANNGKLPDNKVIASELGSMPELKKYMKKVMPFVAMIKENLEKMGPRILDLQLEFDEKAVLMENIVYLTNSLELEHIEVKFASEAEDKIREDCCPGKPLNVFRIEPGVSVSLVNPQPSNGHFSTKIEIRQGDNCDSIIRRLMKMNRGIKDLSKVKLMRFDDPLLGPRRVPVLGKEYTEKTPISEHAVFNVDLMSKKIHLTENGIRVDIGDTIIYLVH
concentration: 0.1mM
  NP40-soluble protein abundance: 1.05 ± 0.078
concentration: 0.5mM
  NP40-soluble protein abundance: 1.13 ± 0.15
concentration: 1mM
  NP40-soluble protein abundance: 1.07 ± 0.18
concentration: 2mM
  NP40-soluble protein abundance: 1.17 ± 0.26
concentration: 4mM
  NP40-soluble protein abundance: 1.2 ± 0.26
concentration: 6mM
  NP40-soluble protein abundance: 1.21 ± 0.28
concentration: 8mM
  NP40-soluble protein abundance: 1.16 ± 0.24
concentration: 10mM
  NP40-soluble protein abundance: 1.09 ± 0.23

## CLIC4 (UniProt Q9Y696)
Sequence of UniProt Q9Y696 (Q9Y696 whole entry): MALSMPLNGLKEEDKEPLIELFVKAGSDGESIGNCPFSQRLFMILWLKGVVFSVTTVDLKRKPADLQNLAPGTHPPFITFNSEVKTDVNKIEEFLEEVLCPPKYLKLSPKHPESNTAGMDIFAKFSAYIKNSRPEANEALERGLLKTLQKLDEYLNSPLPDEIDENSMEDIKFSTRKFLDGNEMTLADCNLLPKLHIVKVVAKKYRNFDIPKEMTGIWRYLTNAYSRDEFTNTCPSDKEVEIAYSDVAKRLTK
concentration: 0.1mM
  NP40-soluble protein abundance: 1 ± 0.088
concentration: 0.5mM
  NP40-soluble protein abundance: 0.929 ± 0.063
concentration: 1mM
  NP40-soluble protein abundance: 0.966 ± 0.1
concentration: 2mM
  NP40-soluble protein abundance: 0.88 ± 0.1
concentration: 4mM
  NP40-soluble protein abundance: 0.976 ± 0.13
concentration: 6mM
  NP40-soluble protein abundance: 0.909 ± 0.1
concentration: 8mM
  NP40-soluble protein abundance: 0.973 ± 0.12
concentration: 10mM
  NP40-soluble protein abundance: 0.866 ± 0.08

## UniProt Q9Y3D9|J3QLR8
concentration: 0.1mM
  NP40-soluble protein abundance: 1.01 ± 0.17
concentration: 0.5mM
  NP40-soluble protein abundance: 1.01 ± 0.19
concentration: 1mM
  NP40-soluble protein abundance: 1.61 ± 0.35
concentration: 2mM
  NP40-soluble protein abundance: 1.69 ± 0.093
concentration: 4mM
  NP40-soluble protein abundance: 1.771 ± 0.00083
concentration: 6mM
  NP40-soluble protein abundance: 1.61 ± 0.061
concentration: 8mM
  NP40-soluble protein abundance: 1.49 ± 0.28
concentration: 10mM
  NP40-soluble protein abundance: 1.73 ± 0.19

## UniProt Q9BVI0|A0A0A0MT13|Q5JWZ0|Q5JXL1
concentration: 0.1mM
  NP40-soluble protein abundance: 1.11 ± 0.068
concentration: 0.5mM
  NP40-soluble protein abundance: 1.07 ± 0.12
concentration: 1mM
  NP40-soluble protein abundance: 1.19 ± 0.078
concentration: 2mM
  NP40-soluble protein abundance: 1.27 ± 0.057
concentration: 4mM
  NP40-soluble protein abundance: 1.52 ± 0.056
concentration: 6mM
  NP40-soluble protein abundance: 1.553 ± 0.012
concentration: 8mM
  NP40-soluble protein abundance: 1.77 ± 0.08
concentration: 10mM
  NP40-soluble protein abundance: 1.71 ± 0.071

## UniProt Q9NVK5|Q9NVK5-2
Sequence of UniProt Q9NVK5 (Q9NVK5 whole entry): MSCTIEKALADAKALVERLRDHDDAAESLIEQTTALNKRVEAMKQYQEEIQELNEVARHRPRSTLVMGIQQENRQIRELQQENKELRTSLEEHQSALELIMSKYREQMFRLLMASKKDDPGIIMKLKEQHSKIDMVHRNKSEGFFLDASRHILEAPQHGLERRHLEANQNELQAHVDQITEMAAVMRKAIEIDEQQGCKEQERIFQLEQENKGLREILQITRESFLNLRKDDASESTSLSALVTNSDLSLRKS
concentration: 0.1mM
  NP40-soluble protein abundance: 0.987 ± 0.072
concentration: 0.5mM
  NP40-soluble protein abundance: 0.945 ± 0.1
concentration: 1mM
  NP40-soluble protein abundance: 1.16 ± 0.17
concentration: 2mM
  NP40-soluble protein abundance: 1.11 ± 0.086
concentration: 4mM
  NP40-soluble protein abundance: 1.13 ± 0.1
concentration: 6mM
  NP40-soluble protein abundance: 1.19 ± 0.092
concentration: 8mM
  NP40-soluble protein abundance: 1.28 ± 0.17
concentration: 10mM
  NP40-soluble protein abundance: 1.27 ± 0.2

## UniProt Q9HA47|Q9HA47-3|Q9HA47-4
Sequence of UniProt Q9HA47 (Q9HA47 whole entry): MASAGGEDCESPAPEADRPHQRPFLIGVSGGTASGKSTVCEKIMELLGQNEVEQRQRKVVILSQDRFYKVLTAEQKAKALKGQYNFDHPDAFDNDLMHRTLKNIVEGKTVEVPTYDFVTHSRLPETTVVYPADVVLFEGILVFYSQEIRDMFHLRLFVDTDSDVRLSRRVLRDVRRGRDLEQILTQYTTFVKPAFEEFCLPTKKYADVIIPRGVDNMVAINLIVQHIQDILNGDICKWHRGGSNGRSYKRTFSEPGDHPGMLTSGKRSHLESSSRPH
concentration: 0.1mM
  NP40-soluble protein abundance: 1.01 ± 0.02
concentration: 0.5mM
  NP40-soluble protein abundance: 0.946 ± 0.037
concentration: 1mM
  NP40-soluble protein abundance: 1.05 ± 0.1
concentration: 2mM
  NP40-soluble protein abundance: 0.966 ± 0.056
concentration: 4mM
  NP40-soluble protein abundance: 0.98 ± 0.1
concentration: 6mM
  NP40-soluble protein abundance: 0.987 ± 0.034
concentration: 8mM
  NP40-soluble protein abundance: 0.983 ± 0.12
concentration: 10mM
  NP40-soluble protein abundance: 0.958 ± 0.024

## UniProt Q93052|A0A087WZF1|C9JXK9
Sequence of UniProt Q93052 (Q93052 whole entry, one chain of several): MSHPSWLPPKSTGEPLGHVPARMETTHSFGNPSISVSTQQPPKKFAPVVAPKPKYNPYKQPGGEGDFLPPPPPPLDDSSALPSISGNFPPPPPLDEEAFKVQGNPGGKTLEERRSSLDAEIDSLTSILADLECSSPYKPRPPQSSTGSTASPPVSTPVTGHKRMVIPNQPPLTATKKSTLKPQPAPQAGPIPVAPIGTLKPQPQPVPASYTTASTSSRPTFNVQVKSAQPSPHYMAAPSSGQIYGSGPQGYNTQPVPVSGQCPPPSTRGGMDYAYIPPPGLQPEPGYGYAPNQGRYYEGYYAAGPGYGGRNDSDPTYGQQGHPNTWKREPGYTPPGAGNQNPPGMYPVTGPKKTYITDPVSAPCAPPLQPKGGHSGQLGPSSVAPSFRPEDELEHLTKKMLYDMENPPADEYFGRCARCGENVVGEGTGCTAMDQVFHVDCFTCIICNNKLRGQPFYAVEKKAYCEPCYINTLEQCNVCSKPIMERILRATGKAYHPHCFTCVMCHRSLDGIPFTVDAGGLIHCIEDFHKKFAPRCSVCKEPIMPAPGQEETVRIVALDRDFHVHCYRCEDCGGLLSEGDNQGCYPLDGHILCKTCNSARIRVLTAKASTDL
concentration: 0.1mM
  NP40-soluble protein abundance: 0.985 ± 0.047
concentration: 0.5mM
  NP40-soluble protein abundance: 0.946 ± 0.086
concentration: 1mM
  NP40-soluble protein abundance: 0.944 ± 0.072
concentration: 2mM
  NP40-soluble protein abundance: 0.906 ± 0.071
concentration: 4mM
  NP40-soluble protein abundance: 0.884 ± 0.063
concentration: 6mM
  NP40-soluble protein abundance: 0.896 ± 0.081
concentration: 8mM
  NP40-soluble protein abundance: 0.906 ± 0.083
concentration: 10mM
  NP40-soluble protein abundance: 0.901 ± 0.09

## CDV3 (UniProt Q9UKY7)
Sequence of UniProt Q9UKY7 (Q9UKY7 whole entry): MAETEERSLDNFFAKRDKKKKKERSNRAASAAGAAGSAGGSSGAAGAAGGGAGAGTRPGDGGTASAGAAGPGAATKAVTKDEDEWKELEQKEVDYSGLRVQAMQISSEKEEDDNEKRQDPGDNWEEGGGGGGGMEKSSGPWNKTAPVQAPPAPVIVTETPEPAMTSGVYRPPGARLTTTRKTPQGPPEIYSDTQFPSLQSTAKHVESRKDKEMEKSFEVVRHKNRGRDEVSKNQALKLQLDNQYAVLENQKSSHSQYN
concentration: 0.1mM
  NP40-soluble protein abundance: 0.957 ± 0.072
concentration: 0.5mM
  NP40-soluble protein abundance: 1.05 ± 0.071
concentration: 1mM
  NP40-soluble protein abundance: 0.915 ± 0.072
concentration: 2mM
  NP40-soluble protein abundance: 0.955 ± 0.11
concentration: 4mM
  NP40-soluble protein abundance: 0.889 ± 0.093
concentration: 6mM
  NP40-soluble protein abundance: 1 ± 0.092
concentration: 8mM
  NP40-soluble protein abundance: 1.09 ± 0.083
concentration: 10mM
  NP40-soluble protein abundance: 1.11 ± 0.068
